The values that follow come from the supplement of paper PMC12645437, “Orthogonal IMiD-Degron Pairs Induce Selective Protein Degradation in Cells” (ACS Chemical Biology, 2025).

Over roughly 8,300 sequences, “log2 fold change of degron read counts, EGFP-low vs EGFP+ sorted cells (limma voom), compound-induced degradation” has its median near -1.1; the highest 2% begin near 3.2. What follows is part of a selection rich in the highest values, with near analogues and random picks from the rest.

For the experiment, the target named is T1, CRBN, Q96SW2.
T1 chain: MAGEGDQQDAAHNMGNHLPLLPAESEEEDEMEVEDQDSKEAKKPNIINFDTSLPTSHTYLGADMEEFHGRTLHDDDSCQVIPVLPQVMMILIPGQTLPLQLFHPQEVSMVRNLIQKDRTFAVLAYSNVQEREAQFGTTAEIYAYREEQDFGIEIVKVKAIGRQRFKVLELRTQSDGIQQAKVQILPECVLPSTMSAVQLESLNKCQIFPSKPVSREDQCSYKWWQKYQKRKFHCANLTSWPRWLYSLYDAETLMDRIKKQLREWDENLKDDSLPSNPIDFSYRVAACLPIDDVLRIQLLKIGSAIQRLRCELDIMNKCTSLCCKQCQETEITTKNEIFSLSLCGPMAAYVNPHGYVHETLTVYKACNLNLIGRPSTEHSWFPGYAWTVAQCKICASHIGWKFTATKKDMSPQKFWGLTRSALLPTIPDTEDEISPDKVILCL
Briefly: log2 fold change of degron read counts, EGFP-low vs EGFP+ sorted cells (limma voom), compound-induced degradation; higher = more compound-induced degradation of the degron-EGFP fusion; degrons are variants of IKZF1/3 zinc finger 2; compound dose not given here. Conditions: Jurkat, 18 h.

[1] abbreviates: compound: compound 19 (5-tert-butyl-thalidomide).
Setting [2] is: compound: compound 22 (5-morpholino-thalidomide).
Where [3] appears, read: compound: compound 33 (diphenyl IMiD analogue).
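Also: pooled lentiviral library of zinc finger degron-EGFP fusions in mCherry-positive Jurkat cells, FACS-sorted after compound exposure, with degron abundance counted by next-generation sequencing.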

B1: 46F_47C_49D_50I_52G_53A_54F_55F_67L_, Q9UKT9 (peptide)
chain: FCCDICGAFFTQKGNLLRHIKL
B1: the “log2 fold change of degron read counts” value by setting is: under setting [1], -0.849; under setting [2], -1.43; under setting [3], -0.311; (compound: thalidomide) -2.26.

B2: 46F_47S_49P_50Q_52G_53A_54H_55F_67L_, Q9UKT9 (peptide)
chain: FSCPQCGAHFTQKGNLLRHIKL
On to B2, for which the “log2 fold change of degron read counts” value runs as follows: under setting [1], -1.06; under setting [2], -2.04; under setting [3], -0.649; (compound: thalidomide) -1.51.

B3: 46F_47S_49S_50V_52G_53H_54M_55F_67L_, Q9UKT9 (peptide)
chain: FSCSVCGHMFTQKGNLLRHIKL
B3: the “log2 fold change of degron read counts” value was -2.17 under setting [1], -2.85 under setting [2], -2.33 under setting [3] and -2.67 (compound: thalidomide).

B4: 46F_47H_49N_50I_52G_53A_54G_55F_67L_, Q9UKT9 (peptide)
chain: FHCNICGAGFTQKGNLLRHIKL
As for B4, the “log2 fold change of degron read counts” value runs as follows: under setting [1], 1.76; under setting [2], 0.175; under setting [3], 1.2; (compound: thalidomide) -0.885.

B5: 46F_47S_49P_50I_52G_53R_54F_55F_67L_, Q9UKT9 (peptide)
chain: FSCPICGRFFTQKGNLLRHIKL
B5: the “log2 fold change of degron read counts” value is -0.54 under setting [1], -1.4 under setting [2], -0.477 under setting [3] and -1.17 (compound: thalidomide).

B6: 46F_47K_49E_50I_52G_53R_54D_55F_67L_, Q9UKT9 (peptide)
chain: FKCEICGRDFTQKGNLLRHIKL
Turning to B6, the “log2 fold change of degron read counts” value under setting [1] was -3.16, the “log2 fold change of degron read counts” value under setting [2] is -3.46, the “log2 fold change of degron read counts” value under setting [3] is -3.24 and the “log2 fold change of degron read counts” value (compound: thalidomide) is -2.51.

B7: 46F_47Y_49P_50I_52G_53R_54F_55F_67L_, Q9UKT9 (peptide)
chain: FYCPICGRFFTQKGNLLRHIKL
Consider B7, for which the “log2 fold change of degron read counts” value is, setting by setting: under setting [1], -0.827; under setting [2], -0.851; under setting [3], -1; (compound: thalidomide) -2.07.

B8: 46L_47L_49E_50I_52G_53F_54A_55C_67L_, Q9UKT9 (peptide)
chain: LLCEICGFACTQKGNLLRHIKL
Regarding B8, the “log2 fold change of degron read counts” value was 0.644 under setting [1], -0.727 under setting [2], 0.56 under setting [3] and 1.35 (compound: thalidomide).

B9: 46F_47L_49D_50Q_52G_53A_54Y_55F_67L_, Q9UKT9 (peptide)
chain: FLCDQCGAYFTQKGNLLRHIKL
In the case of B9, the “log2 fold change of degron read counts” value by setting is: under setting [1], -3.04; under setting [2], -2.52; under setting [3], -2.25; (compound: thalidomide) -2.41.

B10: 46L_47Y_49E_50I_52G_53F_54Q_55C_67L_, Q9UKT9 (peptide)
chain: LYCEICGFQCTQKGNLLRHIKL
Consider B10, for which the “log2 fold change of degron read counts” value under setting [1] is 3.53, the “log2 fold change of degron read counts” value under setting [2] was determined as 3.71, the “log2 fold change of degron read counts” value under setting [3] was determined as 2.78 and the “log2 fold change of degron read counts” value (compound: thalidomide) came out at 1.8.

B11: 46L_47I_49E_50I_52G_53F_54Q_55C_67L_, Q9UKT9 (peptide)
chain: LICEICGFQCTQKGNLLRHIKL
Take B11: the “log2 fold change of degron read counts” value by setting is: under setting [1], 0.761; under setting [2], 2.3; under setting [3], 2.38; (compound: thalidomide) 3.

B12: 46L_47E_49E_50I_52G_53F_54Q_55C_67L_, Q9UKT9 (peptide)
chain: LECEICGFQCTQKGNLLRHIKL
In the case of B12, the “log2 fold change of degron read counts” value reads like this: under setting [1], -0.896; under setting [2], -1.36; under setting [3], 0.772; (compound: thalidomide) 2.01.

B13: 46L_47D_49E_50I_52G_53F_54Q_55C_67L_, Q9UKT9 (peptide)
chain: LDCEICGFQCTQKGNLLRHIKL
With B13, the “log2 fold change of degron read counts” value under setting [1] is -0.786, the “log2 fold change of degron read counts” value under setting [2] is -1.68, the “log2 fold change of degron read counts” value under setting [3] is -1.53 and the “log2 fold change of degron read counts” value (compound: thalidomide) was -0.616.

B14: 46L_47W_49E_50I_52G_53F_54Q_55C_67L_, Q9UKT9 (peptide)
chain: LWCEICGFQCTQKGNLLRHIKL
Regarding B14, the “log2 fold change of degron read counts” value by setting is: under setting [1], 3.2; under setting [2], 3.49; under setting [3], 2.53; (compound: thalidomide) 1.13.

B15: 46L_47M_49E_50I_52G_53F_54Q_55C_67L_, Q9UKT9 (peptide)
chain: LMCEICGFQCTQKGNLLRHIKL
On to B15, for which the “log2 fold change of degron read counts” value under setting [1] was 0.286, the “log2 fold change of degron read counts” value under setting [2] was found to be 0.912, the “log2 fold change of degron read counts” value under setting [3] amounted to 2.55 and the “log2 fold change of degron read counts” value (compound: thalidomide) turned out to be 2.04.

B16: 46L_47S_49E_50I_52G_53F_54Q_55C_67L_, Q9UKT9 (peptide)
chain: LSCEICGFQCTQKGNLLRHIKL
For B16, the “log2 fold change of degron read counts” value under setting [1] was determined as 2.4, the “log2 fold change of degron read counts” value under setting [2] was 1.95, the “log2 fold change of degron read counts” value under setting [3] is 0.752 and the “log2 fold change of degron read counts” value (compound: thalidomide) amounted to 1.19.

B17: 46L_47C_49E_50I_52G_53F_54Q_55C_67L_, Q9UKT9 (peptide)
chain: LCCEICGFQCTQKGNLLRHIKL
B17: the “log2 fold change of degron read counts” value runs as follows: under setting [1], 1.95; under setting [2], 1.72; under setting [3], 1.6; (compound: thalidomide) 1.91.

B18: 46L_47L_49E_50I_52G_53F_54Q_55C_67L_, Q9UKT9 (peptide)
chain: LLCEICGFQCTQKGNLLRHIKL
For B18, the “log2 fold change of degron read counts” value reads like this: under setting [1], 0.49; under setting [2], -0.719; under setting [3], 0.751; (compound: thalidomide) 1.99.

B19: 46L_47Q_49E_50I_52G_53F_54Q_55C_67L_, Q9UKT9 (peptide)
chain: LQCEICGFQCTQKGNLLRHIKL
For the sequence B19, the “log2 fold change of degron read counts” value by setting is: under setting [1], 0.99; under setting [2], 0.223; under setting [3], 1.43; (compound: thalidomide) 3.3.

B20: 46L_47F_49E_50I_52G_53F_54Q_55C_67L_, Q9UKT9 (peptide)
chain: LFCEICGFQCTQKGNLLRHIKL
On to B20, for which the “log2 fold change of degron read counts” value runs as follows: under setting [1], 3.43; under setting [2], 3.41; under setting [3], 1.96; (compound: thalidomide) 2.09.

B21: 46L_47A_49E_50I_52G_53F_54Q_55C_67L_, Q9UKT9 (peptide)
chain: LACEICGFQCTQKGNLLRHIKL
Regarding B21, the “log2 fold change of degron read counts” value under setting [1] came to 3.16, the “log2 fold change of degron read counts” value under setting [2] is 2.06, the “log2 fold change of degron read counts” value under setting [3] stood at 0.631 and the “log2 fold change of degron read counts” value (compound: thalidomide) came to 0.66.

B22: 46F_47M_49E_50Q_52G_53A_54P_55F_67L_, Q9UKT9 (peptide)
chain: FMCEQCGAPFTQKGNLLRHIKL
Turning to B22, the “log2 fold change of degron read counts” value under setting [1] was -0.389, the “log2 fold change of degron read counts” value under setting [2] is -0.627, the “log2 fold change of degron read counts” value under setting [3] was 1.41 and the “log2 fold change of degron read counts” value (compound: thalidomide) is -0.399.

B23: 46F_47T_49E_50I_52G_53H_54I_55F_67L_, Q9UKT9 (peptide)
chain: FTCEICGHIFTQKGNLLRHIKL
Consider B23, for which the “log2 fold change of degron read counts” value runs as follows: under setting [1], -2.87; under setting [2], -3.7; under setting [3], -2.68; (compound: thalidomide) -2.59.

B24: 46F_47G_49D_50I_52G_53A_54N_55F_67L_, Q9UKT9 (peptide)
chain: FGCDICGANFTQKGNLLRHIKL
Take B24: the “log2 fold change of degron read counts” value by setting is: under setting [1], -0.278; under setting [2], -0.474; under setting [3], 0.0264; (compound: thalidomide) -0.564.

B25: 46F_47Y_49N_50Q_52G_53R_54H_55F_67L_, Q9UKT9 (peptide)
chain: FYCNQCGRHFTQKGNLLRHIKL
Regarding B25, the “log2 fold change of degron read counts” value is -2.11 under setting [1], -2.71 under setting [2], -2.01 under setting [3] and -2.05 (compound: thalidomide).

B26: 46F_47R_49N_50Q_52G_53H_54L_55F_67L_, Q9UKT9 (peptide)
chain: FRCNQCGHLFTQKGNLLRHIKL
Take B26: the “log2 fold change of degron read counts” value runs as follows: under setting [1], -2.18; under setting [2], -2.82; under setting [3], -2.46; (compound: thalidomide) -2.45.

B27: 46L_47F_49N_50Q_52G_53F_54A_55C_67L_, Q9UKT9 (peptide)
chain: LFCNQCGFACTQKGNLLRHIKL
Regarding B27, the “log2 fold change of degron read counts” value runs as follows: under setting [1], -0.744; under setting [2], -1.36; under setting [3], -1.06; (compound: thalidomide) -1.14.

B28: 46L_47A_49N_50Q_52G_53F_54E_55C_67L_, Q9UKT9 (peptide)
chain: LACNQCGFECTQKGNLLRHIKL
For B28, the “log2 fold change of degron read counts” value under setting [1] is -2.6, the “log2 fold change of degron read counts” value under setting [2] is -2.34, the “log2 fold change of degron read counts” value under setting [3] is -2.97 and the “log2 fold change of degron read counts” value (compound: thalidomide) was -2.24.
